Active and inactive are the calls of the source. The calls were made as follows: active = hit-call score of the fitted dose curve at least 0.9, where 1 is the maximum; inactive = score below 0.9.

The assay in a line: ATG_Oct_MLP_CIS: Attagene CIS-FACTORIAL HepG2 Assay for human Octamer-Binding Transcription Factor (Oct) (AID 2282993). As to conditions: HepG2 Attagene cis-factorial Oct reporter, mRNA; actives raise or lower the signal. How it is done:
ATG_CIS is a cell-based, multiplexed-readout assay that uses HepG2, a human liver cell line, with measurements taken at 24 hours after chemical dosing in a 24-well plate.ATG_Oct_MLP_CIS is one of 52 assay component(s) measured or calculated from the ATG_CIS assay. It is designed to make measurements of mRNA induction, a form of inducible reporter, as detected with fluorescence intensity signals by Reverse transcription polymerase chain reaction (RT-PCR) and Capillary electrophoresis technology.Data from the assay component ATG_Oct_MLP_CIS was analyzed into 1 assay endpoint. This assay endpoint, ATG_Oct_MLP_CIS, was analyzed with bidirectional fitting relative to DMSO as the negative control and baseline of activity. Using a type of inducible reporter, measures of mRNA for gain or loss-of-signal activity can be used to understand the reporter gene at the transcription factor-level as they relate to the gene POU2F1. Furthermore, this assay endpoint can be referred to as a primary readout, because this assay has produced multiple assay endpoints where this one serves a reporter gene function. To generalize the intended target to other relatable targets, this assay endpoint is annotated to the dna binding intended target family, where the subfamily is POU domain protein.
Human liver HepG2 cells are transiently transfected with multiple reporter transcription units (MRTUs) in 6-well plates using FuGene 6 reagent (Roche; 3 ml FuGene/1 mg DNA). The MRTU constructs are regulated by a cis-regulating element (promoter). […] A major difference between the CIS and TRANS system is that in CIS activities of endogenous TFs are measured, whereas the TRANS assay evaluates changes in activities of exogenous, chimeric NR-Gal4 proteins. […] At the end of 24 hour incubation, total RNA was isolated using TriZol reagent (Invitrogen). The isolated RNA is then reverse-transcribed using oligo(dT) primer and Mo-MLV reverse transcriptase (Invitrogen) with DNAse I (Ambion) treatment for 30 min. The one-tenth of the produced cDNA was amplified by PCR using Taq DNA polymerase (Invitrogen) and two reporter sequence-specific primers. The PCR products were fluorescently labeled by primer extension with 6-arboxyfluorescein (6-FAM) 5'-labeled reporter sequence-specific primer (2 min at 95 C, 20 s at 68 C and 10 min at 72 C) and these products were digested with 5U of HpaI (New England Biolabs) for 2h at 37 C. The fragments were purified using Qiaquick PCR columns (Qiagen), analyzed on an ABI 3130xL genetic analyzer (Applied Biosystems) with peak positions identified by using a set of X-rhodamine (ROX)-labeled MapMarker1000 molecular weight standards (BioVentures). The raw capillary electrophoresis data was processed using Attagraph software (Attagene).
With `CC(=O)OCC(=O)[C@@]12N=C(C)O[C@@H]1C[C@H]1[C@@H]3CCC4=CC(=O)C=C[C@]4(C)[C@H]3[C@@H](O)C[C@@]12C`, the result was inactive. In the case of `CCCCCCCCCCOS(=O)(=O)O`, the call was inactive. Regarding `C[Si](C)(CCCN)O[Si](C)(C)CCCN`, the molecule was classed as inactive. The same measure, in the same setting: in the case of `CC(C)=CC1CC(C)CCO1` (stereo not given) it was “inactive”. Still for that read-out and setting: to `Cc1ccc2c(c1)C(=O)c1ccccc1C2=O` belongs “inactive”; to `NNC(=O)c1cccc(C(=O)NN)c1`, “inactive”; to `O=C(O)c1cc(Cl)cc([N+](=O)[O-])c1Cl`, “inactive”.

Regarding `O=C(O)CC(C(=O)O)C(CC(=O)O)C(=O)O` (stereo not given), the molecule was classed as inactive. On the same count and under the same terms, in the case of `CCCCCC/C=C/C=O` it was “inactive”; in that of `C=CC(C)(CCC=C(C)C)OC(=O)CC(C)C` (stereo not given), “inactive”.

Turning to `NC(=O)OCC(COC(N)=O)c1ccccc1`, the result was inactive. Turning to `CCOC(=O)CC`, the outcome was inactive. `CCOc1nc(F)cc2nc(S(=O)(=O)Nc3c(Cl)cccc3C(=O)OC)nn12`: the molecule was classed as inactive. A word on the AC50: it is the concentration giving half of the maximal activity seen. Regarding `CC(C)c1ccc2c(c1)CC[C@H]1[C@](C)(CN)CCC[C@]21C`, the AC50 was 5.89 µM (active). In the case of `CCCCCCCCCCOC(C)=O`, the molecule was classed as inactive. For `CCN(CC)c1ccc(C(=O)c2ccccc2C(=O)O)c(O)c1`, the molecule was called inactive.

With `CCCCCC(C)O` (stereo not given), the call was inactive.

As to `C=C(C)[C@@H]1CCC2=CCC[C@@H](C)[C@]2(C)C1`, the outcome was inactive. On the same count and under the same terms, in the case of `CC(CC=O)c1ccccc1` (stereo not given) it was “inactive”; in that of `CC(C)(C)c1ccc(N)cc1`, “inactive”.

For the molecule `CC(C)(C)C(=O)C=Cc1ccc(Cl)cc1`, the AC50 was 26.3 µM (active).

`CCCCCCCC(C)=O`: the outcome was inactive. On the same count and under the same terms, in the case of `CC=C1CC2C=CC1C2` (stereo not given) it was “inactive”.

Regarding `CCCC(C)CCC(C)=O` (stereo not given), the result was inactive. The same measure, in the same setting: to `C=CC=CC=CCCCCC` belongs “inactive”; to `CC=CC(F)(F)C(F)(F)C(F)(F)F`, “inactive”; to `O=CN1CCCCC1`, “inactive”.

Turning to `c1ccc2c(c1)ccc1cc3c(ccc4ccccc43)cc12`, the result was inactive. Regarding `O=P(O)(O)Oc1ccccc1`, the outcome was inactive.

`S=C(NC1CCCCC1)NC1CCCCC1`: the call was inactive. On the same count and under the same terms, to `C=CC(C)(CCC=C(C)C)OC(=O)C(C)C` (stereo not given) belongs “inactive”; to `CC(C)c1ccc2c(C(C)C)cc(C(C)C)c(S(=O)(=O)O)c2c1`, “inactive”; to `O=c1[nH]nc(-c2ccc([N+](=O)[O-])o2)o1`, “inactive”.

Take `c1ccc2c(c1)ccc1ncccc12`: the outcome was inactive. For the molecule `Cc1cc(C)c(C)cc1C`, the molecule was classed as inactive. The same measure, in the same setting: in the case of `NC(=O)c1ccccc1O` it was “inactive”; in that of `CC/C=C\C/C=C\C/C=C\CCCCCCCC(=O)O`, “inactive”; in that of `CCCCCc1ccc(Cl)cc1`, “inactive”.

For the molecule `O=C1CCCC(=O)O1`, the molecule was called inactive.

As to `COC(=O)/C=C\C(=O)O`, the call was inactive.

Values taken from PubChem BioAssay (EPA / NIEHS).
